An excerpt weighted towards active compounds, which were near 2.6% of everything screened.
ATXN2 expr inh = reduces ATXN2 reporter expression in HEK-293 cells; AID 1745845; Potency, µM (doses to about 57 µM), for the others: top-dose activity change, negative = inhibition, actives largely listed as inhibitors; HEK-293 ATXN2-luciferase reporter, luminescence, 24 h; 360,000 tested, 0.72% active; note: potency is the fitted concentration of half-maximal effect; % is set by controls: 0 for no effect and ±100 for the full control effect; nearly all actives have a fitted effect of over 55% in size
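ATXN2-luciferase reporter cells (luciferase flanked by upstream and downstream ATXN2 gene portions) were treated 24 h at 37 °C with compounds at up to 57 uM. SteadyGlo luminescence gave expression; GF-AFC fluorescence gave viability.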
TGFb SMAD3 inh = TGF-b pathway inhibition; HepG2 CAGA-GFP TGF-b/SMAD3 reporter, GFP fluorescence, 18 h; TGF-beta stimulated, 500 pg/mL final; 410,000 tested, 1.2% active; Potency, µM (titrated, usually from 46.1 µM), for inactives: top-dose activity, negative = inhibition, most hits filed as inhibitors; note: potency is the fitted concentration of half-maximal effect; % is set by controls: 0 for no effect and ±100 for the full control effect; nearly all actives have a fitted effect of over 65% in size
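Read-out: total well GFP (ex488/em500-530) summed from mean per-cell fluorescence. Cells: HEPG2 CAGA-GFP, 1% FBS DMEM, 18 h at 37 degrees C with 500 pg/mL final TGF-beta. Unstimulated wells served as the full-inhibition control; stimulated DMSO wells = 0%.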
S2 tox = cell viability loss in ATXN counter-screen | S2 cells (HEK-293 line with an ATXN2-luciferase reporter) viability, CellTiter-Fluor protease fluorescence, 24 h | Potency, µM (titrated, usually from 56.7 µM), usual class: cytotoxic | 400,000 tested, 0.49% active; note: potency is the fitted concentration of half-maximal effect; nearly all actives have a fitted effect of over 40% in size
uPA generation = cell surface uPA generation inhibition; cell surface uPA generation assay, qHTS; Potency, µM (highest dose often 38.3 µM), without a hit: at the top dose activity change, negative = inhibition, usual class: inhibitors; 330,000 tested, 0.31% active; active = well fitted inhibition curve with a large enough effect; inconclusive = small, poorly fitted or top-dose-only effect; inactive = no such curve, though single readings can be large or run the other way; tested in mouse RAW 264.7 cells; note: potency is the fitted concentration of half-maximal effect; % is set by controls: 0 for no effect and ±100 for the full control effect; nearly all actives have a fitted effect of over 55% in size
HepG2 tox-1 = kills HepG2 cells in TGF-b inhibitor counter-screen; HepG2 CAGA-GFP viability, ATP luminescence, 18 h; Potency, µM (titrated, usually from 46.1 µM), inactives show at the highest dose activity change, negative = cytotoxicity, usual class: cytotoxic; 410,000 tested, 0.76% active; AID 588856; note: potency is the fitted concentration of half-maximal effect
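HepG2 CAGA-GFP cells (1000/well, DMEM with 1% FBS) received compound, then TGF-beta at 500 pg/mL final, and were incubated 18 hours at 37 degrees C. Viability was read by CellTiter-Glo luminescence. Media-only wells were set as complete cell-killing and DMSO as no toxicity.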
Giardia killer = kills Giardia lamblia; Giardia lamblia trophozoite viability; activity change, % at 7.66 µM, hits read low; 340,000 tested, 0.15% active; AID 540267; in the data active = activity change below about -80%; inconclusive = between about -30% and that limit;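 note: parasites exposed to compound for two days anaerobically before the ATP read; % is set by controls: 0 for no effect and ±100 for the full control effect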
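Compounds were tested on trophozoites seeded at 100 cells/well and held 48 hrs at 37 deg C anaerobically. An ATP-based luminescent kit measured the remaining live cells.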
TGFb CAGA inh = TGF-b pathway inhibition, cherry-pick retest | shares compounds with TGFb SMAD3 inh | Potency, µM (titrated, usually from 46.1 µM), for inactives: at the top dose activity, negative = inhibition, usual class: inhibitors | 1,600 tested, 63% active | HepG2 CAGA-GFP TGF-b reporter, GFP fluorescence, 18 h; cells stimulated with TGF-beta, 500 pg/mL; note: potency is the fitted concentration of half-maximal effect; % is set by controls: 0 for no effect and ±100 for the full control effect; nearly all actives have a fitted effect of over 65% in size
HepG2 tox-2 = HepG2 cytotoxicity, TGF-b inhibitor counterscreen. shares compounds with TGFb SMAD3 inh. HepG2 CAGA-GFP viability, ATP luminescence, 18 h; cells stimulated with TGF-beta, 500 pg/mL. Potency, µM (doses to about 46.1 µM), for the others: top-dose activity, negative = cytotoxicity, usual class: inhibitors. 1,600 tested, 27% active. AID 720535; note: potency is the fitted concentration of half-maximal effect; % is set by controls: 0 for no effect and ±100 for the full control effect; nearly all actives have a fitted effect of over 70% in size
CCL64 TGFb inh = orthogonal confirmation of TGF-b inhibitors in CCL64 cells; Potency, µM (highest dose often 46.1 µM), without a hit: at the top dose activity, negative = inhibition, hits mostly inhibitors; shares compounds with TGFb SMAD3 inh; 1,600 tested, 41% active; CCL64 CAGA-GFP reporter, TGF-b stimulated, GFP fluorescence, 18 h; note: potency is the fitted concentration of half-maximal effect; nearly all actives have a fitted effect of over 65% in size
TGFb COP inh = validation of TGF-b inhibitors in HepG2 COP promoter reporter. shares compounds with TGFb SMAD3 inh. HepG2 COP-GFP TGF-b reporter, GFP fluorescence, 18 h; cells stimulated by added recombinant TGF-beta. 1,600 tested, 3% active. Potency, µM (highest dose often 46.1 µM), without a hit: at the highest dose activity, negative = inhibition, actives largely listed as inhibitors; note: potency is the fitted concentration of half-maximal effect; nearly all actives have a fitted effect of over 70% in size
* hit, by the source's call; i = inactive; ? = inconclusive; . = not tested or not shown; [ ] = remark or other dose. Unless noted, calls come from the whole dose curve; as a rule, active = well fitted curve in the direction sought with a large enough effect; inconclusive = small, poorly fitted or top-dose-only effect, or another doubt; inactive = no such curve, though single readings can be large; an effect the other way counts as inactive or inconclusive.

SMILES	ATXN2 expr inh	TGFb SMAD3 inh	S2 tox	uPA generation	HepG2 tox-1	Giardia killer	TGFb CAGA inh	HepG2 tox-2	CCL64 TGFb inh	TGFb COP inh
COc1cc(OC)cc(C(=O)N2CCCC(n3cc(C(=O)NCC(C)C)nn3)C2)c1 (stereo not drawn)	.	.	i	.	.	.	.	.	.	.
O=C(N/N=C/c1ccccc1O)c1cccc2ccccc12	.	8.9µM*	i	?	-21%	19	?	?	?	16%
O=C(Nc1ccc2oc(-c3ccncc3)nc2c1)c1ccccc1	-3%	11%	i	-3%	-1%	5	.	.	.	.
CC(=O)c1ccc(NC(=O)COC(=O)c2c3c(nc4ccccc24)/C(=C\c2cccs2)CCC3)cc1	?	1.8µM*	i	-15%	-37%	?	6.5µM*	?	1.5µM*	27%
CC(NC(=O)c1cnn2c1NC(=C1CC1)C=C2C(F)F)c1ccncc1 (stereo not drawn)	.	-3%	.	.	-3%	.	.	.	.	.
Cc1cc(C(=O)Nc2cnc3ccccc3c2)ccc1[N+](=O)[O-]	29%[11.3 µM]	2%	i	0%	21%	-9	.	.	.	.
Cc1ccccc1C(=O)Nc1sc(C)c(C)c1C(=O)c1ccccc1	-3%	?	i	8%	-21%	-3	.	.	.	.
CCCOc1ccccc1N/C(=N/c1nc(C)cc(C)n1)NC(=O)COc1ccc(OC)cc1	-34%	10µM*	i	-7%	-7%	17	13µM*	-27%	?	24%
CCc1c(C)nc(SCCOc2ccc(OC(C)C)cc2)[nH]c1=O	-4%	-4%	i	-3%	13%	1	.	.	.	.
C=CCN(C(=O)Cc1cccs1)c1nc(-c2ccc(S(C)(=O)=O)cc2)cs1	35%	28%	i	1%	-40%	29	.	.	.	.
OCCN1CCN(Cc2ccc3c(c2)CN(Cc2ccc4ccccc4c2)CCO3)CC1	.	.	i	.	.	.	.	.	.	.
CC(=NNc1nc2ccccc2o1)c1cc2ccccc2cn1	?	0.32µM*	i	-4%	-52%	10	?	18µM*	?	22%
CC(=O)N1CCc2c(sc(NC(=O)c3ccc([N+](=O)[O-])o3)c2C(N)=O)C1	.	3.5µM*	20µM*	.	-91%	.	4.6µM*	5.8µM*	?	?
CN1CCc2[nH]c3ccc(Cl)cc3c2C1	.	8%	.	.	13%	6	.	.	.	.

Screens deposited in PubChem by National Center for Advancing Translational Sciences (NCATS).
